Inconclusive results are not listed. Activity calls are given as the source filed them. Unless noted, calls follow the shape of the full dose curve.
Experiments:
[1] = Nuclear factor erythroid 2-related factor 2/antioxidant responsive element (Nrf2/ARE) small molecule agonists: qHTS cell viability counter screen in human keratinocytes (AID 1919968; active = well fitted curve in the direction sought with a large enough effect in the repeat runs; an effect the other way counts as inactive or inconclusive; also: nearly all actives have a fitted effect of over 55% in size)
Method in brief: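 KeratinoSens cells (HaCaT keratinocytes stably carrying an ARE-luciferase reporter) were seeded at 1,500 cells/well and rested 5 h at 37 C/5% CO2. They were then exposed to compounds in DMSO for 23 h. Viability was read by CellTiter-Fluor fluorescence after 1 h.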

[2] = Nuclear factor erythroid 2-related factor 2/antioxidant responsive element (Nrf2/ARE) small molecule agonists: luciferase reporter gene qHTS assay in human keratinocytes (AID 1919969); also: nearly all actives have a fitted effect of over 35% in size; also: potency is read from the fitted curve at half-maximal effect
[3] = molecular target: Gonadotropin-releasing hormone receptor (Homo sapiens) (UniProt P30968); assay: Human gonadotropin-releasing hormone receptor (GnRHR) small molecule agonists, calcium flux assay in GnRHR-HEK293 cells (AID 1920063); also: nearly all actives have a fitted effect of over 35% in size
Method in brief: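 HEK293 cells stably expressing human GnRHR were plated 18 h at 37 °C, loaded with calcium dye 1 h at 37 °C, then given compound in agonist mode; fluorescence (Ex/Em 480/540) read kinetically for 3 min at 1 s intervals.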

[4] = molecular target: KiSS-1 receptor (Homo sapiens) (UniProt Q969F8); assay: Human kisspeptin (KISS1R) small molecule agonists, calcium flux assay in KISS1R-HEK293 cells (AID 1920064; active = well fitted curve in the direction sought with a large enough effect in the repeat runs; an effect the other way counts as inactive or inconclusive)
Method in brief: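 HEK293 cells stably expressing human KISS1R were plated 18 h at 37 °C, loaded with calcium dye for 1 h at 37 °C, then given compound by pin tool. Fluorescence (Ex/Em 480/540) was read kinetically for 3 min.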

[5] = G protein-coupled receptor (GPCR) small molecule agonists, calcium flux assay: HEK293 wild type cell line counter screen (AID 1920065)
Method in brief: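 Cells were plated and cultured 18 h at 37 C/5% CO2, then loaded with calcium dye for 1 h at 37 C. Compounds in DMSO were pin-transferred in agonist mode, and fluorescence (Ex/Em 480/540) was read kinetically for 3 min at 1 s intervals.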

[6] = p53 small molecule agonists, cell-based qHTS assay with human liver microsomes: qHTS cell viability counter screen (AID 1963579); also: nearly all actives have a fitted effect of over 45% in size
Method in brief: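 In this multiplexed counter screen, the reporter plates were subsequently treated with CellTiter-Glo so that cell viability, reflected by luminescence, could be recorded for p53RE-bla cells dosed 16 h with compounds under microsomal activation (HLM and NADPH).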

[7] = p53 small molecule agonists, cell-based qHTS assay with rat liver microsomes: qHTS cell viability counter screen (AID 1963580); also: nearly all actives have a fitted effect of over 45% in size
Method in brief: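 p53RE-bla HCT-116 cells (4,000/well) rested 5 h at 37 C, then given Tox21 compounds in DMSO with rat liver microsomes (0.5 mg/mL final) plus NADPH (0.5 mg/mL final) for 16 h at 37 C. Viability read by CellTiter-Glo luminescence after 30 min at room temperature.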

[8] = molecular target: 5-hydroxytryptamine receptor 2A (Homo sapiens) (UniProt P28223); assay: 5-hydroxytryptamine receptor 2A (HTR2A) small molecule antagonists, cell-based qHTS assay (AID 1963586); also: nearly all actives have a fitted effect of over 45% in size
Method in brief: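 Antagonist-mode intracellular calcium assay: DOI (4 nM) added after 5 min compound pre-incubation at room temperature to dye-loaded HTR2A-CHO cells. Fluorescence followed for 3 min, sampled every second.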

[9] = molecular target: Muscarinic acetylcholine receptor M1 (Homo sapiens) (UniProt P11229); assay: Cholinergic receptor muscarinic 1 (CHRM1) small molecule antagonists, cell-based qHTS assay (AID 1963588); also: nearly all actives have a fitted effect of over 40% in size
Method in brief: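 CHRM1-CHO calcium-flux assay, antagonist mode. Cells were seeded 18 h, dye-loaded 1 h at 37 C and given compound for 5 min at RT, then acetylcholine was added at 50nM. FDSS fluorescence was read 3 min; 15 concentrations, three runs.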

[10] = molecular target: Muscarinic acetylcholine receptor M1 (Homo sapiens) (UniProt P11229); assay: Cholinergic receptor muscarinic 1 (CHRM1) small molecule agonists, cell-based qHTS assay (AID 1963589); also: nearly all actives have a fitted effect of over 35% in size
Method in brief: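 CHO cells stably expressing human CHRM1, seeded 18 h at 37 C/5% CO2, dye-loaded 1 h at 37 C, then given compound in agonist mode; intracellular calcium fluorescence read kinetically at 1 s intervals. Fifteen concentrations, three independent runs.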

[11] = cAMP Responsive Elements (CRE) small molecule agonists, cell-based qHTS assay (AID 1963590)
Method in brief: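 CRE-bla HEK 293T cells in DMEM with 10% dialyzed FBS, NEAA, pyruvate and 25 mM HEPES were plated 18 h at 37 C/5% CO2, then exposed to compounds in DMSO for 3 h before LiveBLAzer B/G FRET substrate addition.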

[12] = cAMP Responsive Elements (CRE) small molecule antagonists, cell-based qHTS assay (AID 1963591; active = well fitted inhibition curve with a large enough effect in the signal ratio in the repeat runs, not every such curve was filed as active; the % refers to the signal ratio)
Method in brief: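 CRE-bla HEK293T cells were plated 18 h at 37 °C/5% CO2, pinned with compound in DMSO, then stimulated with NKH477 at 0.25 uM final for 3 h. LiveBLAzer B/G FRET substrate was added and plates incubated 2 h at room temperature.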

[13] = molecular target: Beta-2 adrenergic receptor (Homo sapiens) (UniProt P07550); assay: Adrenergic beta2 receptor (ADRB2) small molecule antagonists, cell-based qHTS assay (AID 1963592); also: series mostly up to about 92 µM; nearly all actives have a fitted effect of over 50% in size
Method in brief: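 Cells (CHO, stable ADRB2 overexpression) incubated 18-20hr at 37C; compounds added from DMSO; agonist mix (1nM isoproterenol, 100uM IBMX, 25uM Ro-20-1724) added; 0.5hr RT; d2-cAMP and anti-cAMP-cryptate added; 1hr RT; 665/615 nm read.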

[14] = molecular target: D(2) dopamine receptor (Homo sapiens) (UniProt P14416); assay: Dopamine D2 receptor (DRD2) small molecule agonists, cell-based qHTS assay (AID 1963594); also: nearly all actives have a fitted effect of over 35% in size
Method in brief: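 HEK293 cells stably expressing DRD2 were cultured 24 h at 37 C, then given Ro20-1724 (0.1 mM final) and compounds for 10 min at room temperature. NKH477 (200nM) was then added for 30 min. cAMP was read by HTRF.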

[15] = p53 small molecule agonists, cell-based qHTS assay: qHTS cell viability counter screen (AID 1963581); also: nearly all actives have a fitted effect of over 45% in size
Method in brief: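 p53RE-bla HCT-116 cells were exposed to compounds for 16 h at 37 C; after the beta-lactamase FRET read in the same wells, CellTiter-Glo was added and luminescence (intracellular ATP) read after 30 min at room temperature.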

[16] = p53 small molecule agonists, cell-based qHTS assay (AID 1963582; active = well fitted activation curve with a large enough effect in the signal ratio in the repeat runs, not every such curve was filed as active; the % refers to the signal ratio)
Method in brief: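 p53RE-bla beta-lactamase reporter cells rested 5 h at 37 C/5% CO2, then received compounds in DMSO by pin transfer and were incubated 16 h at 37 C. LiveBLAzer B/G FRET substrate was loaded for 2 h at room temperature before fluorescence reading.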

[17] = molecular target: 5-hydroxytryptamine receptor 2A (Homo sapiens) (UniProt P28223); assay: 5-hydroxytryptamine receptor 2A (HTR2A) small molecule agonists, cell-based qHTS assay (AID 1963587); also: nearly all actives have a fitted effect of over 30% in size
Method in brief: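 HTR2A-CHO cells, plated 18 h at 37 C/5% CO2, dye-loaded 1 h at 37 C; compounds in DMSO added by pin tool (agonist mode). Intracellular calcium flux read as kinetic fluorescence on FDSS over 2 min at 1 s intervals.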

[18] = molecular target: D(2) dopamine receptor (Homo sapiens) (UniProt P14416); assay: Dopamine D2 receptor (DRD2) small molecule antagonists, cell-based qHTS assay (AID 1963595; active = well fitted inhibition curve with a large enough effect in the signal ratio in the repeat runs, with a control signal flat; the % refers to the signal ratio)
Method in brief: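 Antagonist mode in DRD2-HEK293 cells: after compound addition with 0.1 mM Ro20-1724, cells received quinpirole (12 nM) and NKH477 (200 nM) for 30 min at room temperature; HTRF cAMP read after 1 h detection.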

Measured: Potency

Sequence of Muscarinic acetylcholine receptor M1 (Homo sapiens) (P11229 whole entry, looked up): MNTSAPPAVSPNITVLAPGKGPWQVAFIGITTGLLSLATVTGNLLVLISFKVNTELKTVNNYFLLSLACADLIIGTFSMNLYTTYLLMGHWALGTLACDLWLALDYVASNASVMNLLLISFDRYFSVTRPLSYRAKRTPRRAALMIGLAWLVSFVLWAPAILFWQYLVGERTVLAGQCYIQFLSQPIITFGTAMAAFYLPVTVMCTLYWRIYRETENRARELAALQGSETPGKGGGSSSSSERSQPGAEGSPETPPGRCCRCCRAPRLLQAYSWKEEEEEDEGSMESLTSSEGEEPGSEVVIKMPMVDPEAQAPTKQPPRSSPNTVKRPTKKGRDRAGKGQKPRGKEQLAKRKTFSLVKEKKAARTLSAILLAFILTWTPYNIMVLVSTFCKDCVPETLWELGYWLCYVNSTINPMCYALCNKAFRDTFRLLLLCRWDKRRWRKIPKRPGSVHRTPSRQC
Sequence of 5-hydroxytryptamine receptor 2A (Homo sapiens) (P28223 whole entry, looked up): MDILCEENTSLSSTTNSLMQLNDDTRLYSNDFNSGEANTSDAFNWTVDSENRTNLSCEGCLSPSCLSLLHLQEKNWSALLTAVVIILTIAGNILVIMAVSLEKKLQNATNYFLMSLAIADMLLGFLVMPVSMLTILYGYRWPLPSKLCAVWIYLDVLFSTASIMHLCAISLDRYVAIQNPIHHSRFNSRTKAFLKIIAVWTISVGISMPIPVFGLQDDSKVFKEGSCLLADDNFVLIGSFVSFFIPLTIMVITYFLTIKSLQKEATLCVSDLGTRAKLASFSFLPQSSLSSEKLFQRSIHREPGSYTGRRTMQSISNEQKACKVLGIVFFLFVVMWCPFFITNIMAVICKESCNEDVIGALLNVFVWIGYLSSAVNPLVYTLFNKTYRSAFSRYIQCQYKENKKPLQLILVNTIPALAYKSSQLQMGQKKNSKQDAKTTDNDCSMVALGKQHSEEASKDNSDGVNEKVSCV
Sequence of KiSS-1 receptor (Homo sapiens) (Q969F8 whole entry, looked up): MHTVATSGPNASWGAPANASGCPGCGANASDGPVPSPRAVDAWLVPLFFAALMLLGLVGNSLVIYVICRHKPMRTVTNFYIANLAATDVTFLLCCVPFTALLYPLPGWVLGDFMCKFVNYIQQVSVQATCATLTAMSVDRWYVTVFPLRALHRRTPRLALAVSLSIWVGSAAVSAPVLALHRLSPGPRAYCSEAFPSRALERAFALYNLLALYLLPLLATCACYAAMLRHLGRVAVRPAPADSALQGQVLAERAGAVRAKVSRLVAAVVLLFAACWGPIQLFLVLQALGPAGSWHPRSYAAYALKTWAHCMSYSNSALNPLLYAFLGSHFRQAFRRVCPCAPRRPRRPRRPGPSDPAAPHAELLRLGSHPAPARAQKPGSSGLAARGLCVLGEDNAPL
Sequence of Beta-2 adrenergic receptor (Homo sapiens) (P07550 whole entry, looked up): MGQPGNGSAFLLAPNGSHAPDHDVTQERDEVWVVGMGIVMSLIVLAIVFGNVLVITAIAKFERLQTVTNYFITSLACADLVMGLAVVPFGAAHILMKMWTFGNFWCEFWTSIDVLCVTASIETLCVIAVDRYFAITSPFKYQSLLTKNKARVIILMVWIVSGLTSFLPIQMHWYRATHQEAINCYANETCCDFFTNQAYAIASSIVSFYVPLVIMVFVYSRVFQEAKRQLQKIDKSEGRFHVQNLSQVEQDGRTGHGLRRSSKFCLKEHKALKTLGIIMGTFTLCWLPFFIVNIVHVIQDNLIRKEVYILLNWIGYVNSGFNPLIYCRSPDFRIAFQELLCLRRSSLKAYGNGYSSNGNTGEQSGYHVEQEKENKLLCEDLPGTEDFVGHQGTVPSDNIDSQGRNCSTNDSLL
Sequence of D(2) dopamine receptor (Homo sapiens) (P14416 whole entry, looked up): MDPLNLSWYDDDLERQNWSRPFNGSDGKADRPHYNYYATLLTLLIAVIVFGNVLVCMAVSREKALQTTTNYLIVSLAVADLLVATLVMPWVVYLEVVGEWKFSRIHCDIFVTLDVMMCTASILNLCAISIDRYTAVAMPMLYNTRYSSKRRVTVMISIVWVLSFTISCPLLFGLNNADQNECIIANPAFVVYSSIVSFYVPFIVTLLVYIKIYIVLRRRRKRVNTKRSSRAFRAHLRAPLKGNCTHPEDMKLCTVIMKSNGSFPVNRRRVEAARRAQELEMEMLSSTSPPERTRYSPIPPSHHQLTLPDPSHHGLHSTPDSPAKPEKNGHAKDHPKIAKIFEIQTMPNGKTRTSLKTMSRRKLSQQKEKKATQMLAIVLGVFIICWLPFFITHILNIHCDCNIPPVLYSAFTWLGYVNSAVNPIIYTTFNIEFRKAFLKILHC
Sequence of Gonadotropin-releasing hormone receptor (Homo sapiens) (P30968 whole entry, looked up): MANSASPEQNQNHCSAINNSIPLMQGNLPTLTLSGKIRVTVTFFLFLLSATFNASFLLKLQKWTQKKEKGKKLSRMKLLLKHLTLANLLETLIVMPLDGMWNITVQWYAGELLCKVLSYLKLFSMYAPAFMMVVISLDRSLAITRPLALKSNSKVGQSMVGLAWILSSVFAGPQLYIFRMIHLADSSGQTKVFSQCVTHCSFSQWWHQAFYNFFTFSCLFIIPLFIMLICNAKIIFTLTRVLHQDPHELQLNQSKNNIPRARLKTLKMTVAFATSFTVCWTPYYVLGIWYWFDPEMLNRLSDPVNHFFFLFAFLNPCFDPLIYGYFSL

CC1CN1P(=O)(N1CC1C)N1CC1C (stereo not given)
not listed: [15] | [16] | [17] | [18]
inactive: all other assays above

CC(C)CP(=S)(S)CC(C)C
active: [2] 15.4 µM
not listed: [7] | [10] | [18]
inactive: all other assays above

CCS(=O)(=O)CCSP(=O)(OC)OC
active: [2] 61.1 µM
not listed: [7] | [12]
inactive: all other assays above

CCC1(CCC(C)C)C(=O)NC(=O)NC1=O
not listed: [6] | [8] | [9] | [10] | [11] | [16] | [17]
inactive: all other assays above

Fc1ccc(C2(Cn3cncn3)OC2c2ccccc2Cl)cc1 (stereo not given)
not listed: [9] | [12] | [13] | [15] | [16]
inactive: all other assays above

CCN[C@H](C)Cc1cccc(C(F)(F)F)c1
inactive: [1] | [2] | [3] | [4] | [5] | [6] | [7] | [11] | [12] | [14]

CCCCc1ccccc1
not listed: [6] | [16]
inactive: all other assays above

C=CCOC(=O)C(C)(C)OC(=O)c1cc(-n2c(=O)cc(C(F)(F)F)n(C)c2=O)ccc1Cl
not listed: [7] | [9] | [12]
inactive: all other assays above

O=C(NC(O)C(Cl)(Cl)Cl)NC(O)C(Cl)(Cl)Cl (stereo not given)
not listed: [15] | [16] | [17]
inactive: all other assays above

Reference: PubChem BioAssay (Tox21)
